Data published in ChEMBL document CHEMBL3988442, “University of Dundee, Small-Polar-MMV Screening Library” (2021).
The campaign covered roughly 66,000 compounds. About 960 (1.5%) showed an effect of 50% or more. For the sample, strong results were picked, then their nearest neighbours and some compounds at random.

System: Trypanosoma brucei
Test: Trypanosoma brucei 72 hour study
Type: functional, organism-based
Parameters: scale not given: in the data most compounds retested in dose-response had high values

| Structure (SMILES) | Percent Effect (30 µM, 30.03 µM) [%] | Percent Effect (30.3 µM, […]) [%] |
| --- | --- | --- |
| CCN(CC1CCOC1)C(=O)c1ccc(N2CCOCC2)c(F)c1 (stereo not given) | – | -9.543 |
| CN(C)c1ncc(C2Nc3ccccc3C3=NCCCN32)cn1.Cl (stereo not given) | – | -6.507 |
| CN(Cc1ccco1)[C@@H]1CN(Cc2ccsc2)C[C@@H]2CCCO[C@@H]21.O=C(O)C(F)(F)F.O=C(O)C(F)(F)F | 27.39 | – |
| Cc1nn(CCO)c(C)c1-c1cc(C(C)(C)C)nc(N)c1C#N | – | 0.04143 |
| Cn1ccnc1-c1nc(NC2CCCC2)ncc1-c1cccc(F)c1 | – | 20.44 |
| CCC1CCCCN1CCNC(=O)N1CCN(Cc2ccon2)CC1 (stereo not given) | 20.59 | – |
| O=C(O)C(F)(F)F.O=C(O)C(F)(F)F.c1cc(CN2CC[C@@H]3[C@@H](CO[C@H]3CN3CCOCC3)C2)cs1 | – | -46.86 |
| Cc1[nH]nc(CCC(=O)N2CCc3ncnc(NCCO)c3CC2)c1C | -37 | – |
| O=C1CN(C(=O)c2ccc(F)cc2)CC(O)CN1Cc1cccs1 (stereo not given) | – | 5.097 |
| O=C(O)C(F)(F)F.O=C([C@H]1CCCO1)N1CCN(CCn2cccn2)c2ncccc2C1 | – | -89.38 |
| CCOCC1CN(C(=O)Cc2ccccn2)Cc2cnn(C)c21.O=C(O)C(F)(F)F.O=C(O)C(F)(F)F (stereo not given) | – | -7.447 |
| CC1=C[C@@H](CN2CCCC2)[C@H](C(C)C)C[C@H]1Cc1nnc(C)o1 | 17.59 | – |
| COc1ccc(C(C)NCCC(N)=O)cc1F (stereo not given) | -19.58 | – |
| O=C(c1ccc(F)cc1)N1C[C@@H]2CN(c3ncccn3)C[C@@H]2C1 | – | -32.62 |
| CCOc1ccccc1-c1cc(N)[nH]n1.Cl | – | -3.53 |
| COc1cccc(CN2C[C@H]3CCNCC[C@H]3S2(=O)=O)c1 | – | -73.82 |
| O=C(Cn1ccc2c(Cl)cccc21)N[C@@H](C(=O)O)c1ccccc1 | 60.67 | – |
| COc1cc(C(=O)N(Cc2ccco2)C2CC2)cc(OC)c1OC | -6.757 | – |
| CCCc1ccc(N2CCN(Cc3nc4ccccc4n3C)CC2)cc1 | 90.43 | – |
| Cl.O=C(c1cc2c(s1)CCCC2)N1CCc2nc(C3CCCN3)ncc2C1 (stereo not given) | – | 6.632 |
| Cn1nc(CN2CCCN(C3CCCC3)CC2)c2c(Cl)cccc21 | – | 100.6 |
| CN(C)C(=O)c1cc2c(nc1NCC1CC1)CCNCC2 | – | -109.7 |
| CN1CC(=O)N(c2cccnc2)CC12CCN(C(=O)c1cccn1C)C2.O=C(O)C(F)(F)F.O=C(O)C(F)(F)F (stereo not given) | – | -4.553 |
| CCc1c(C)nn2c(O)cc(C3CCN(C(=O)c4cnn(C)c4)C3)nc12 (stereo not given) | – | -13.28 |
| CCc1nc2ccccc2c(=O)n1CC1(O)CCN(C(=O)C2CC2)CC1.Cl | – | 5.264 |

| Structure (SMILES) | Percent Effect (30 µM, 30.03 µM) [%] | Percent Effect (30.3 µM, […]) [%] |
| --- | --- | --- |
| COc1ccc(C)cc1CN(Cc1ncc(C)o1)C1CCN(C)C1 (stereo not given) | -50.91 | – |
| Cn1ncc(-c2cc(-c3cccc(O)c3)nc(N)c2C#N)c1C1CC1 | – | 47.44 |
| Cc1ccc2c(c1)C(NCc1ccccn1)CC2 (stereo not given) | 31.05 | – |
| Cc1ccc(C(=O)N2CC(=O)N(Cc3cccs3)CC(O)C2)cc1 (stereo not given) | – | 2.037 |
| Cc1cc2c(=O)n(CC(=O)N3CCn4cccc4C3C(C)C)cnc2s1 (stereo not given) | – | -7.761 |
| O=C(O)c1cc(-c2ccn(CC3CC3)n2)n2ccccc12 | – | -1.96 |
| Cc1ccc(CN2CCC3(CC2)CN(C(=O)c2cnccn2)CCO3)o1.O=C(O)C(F)(F)F | – | -12.58 |
| O=C(O)C(F)(F)F.O=C(O)C(F)(F)F.O=C(c1n[nH]c2c1CN(C1CCOC1)CC2)N1CCCC1 (stereo not given) | – | 8.032 |
| COc1ccc(C2(NCc3c(C)nc4c(C)cccn34)CCCC2)cc1.O=C(O)CC(O)(CC(=O)O)C(=O)O | – | -8.607 |
| O=C(O)C(F)(F)F.O=C(c1ccc[nH]1)N1CCn2cc(Cn3cccn3)nc2C1 | – | 63.53 |
| Cc1noc([C@@]23CCO[C@@H]2CCN(Cc2scnc2C)C3)n1.O=C(O)C(F)(F)F | – | 7.313 |
| CC(C)n1nc(CN2CCCCC2)c2c1CN(C(=O)c1ccno1)C2.O=C(O)C(F)(F)F | – | -65.47 |
| Cc1cccc(C2(O)CCN(Cc3ccccc3N3CCCC3)CC2)c1 | – | 93.6 |
| CN(C)C(=O)COC[C@@H]1CC[C@H]2[C@H](CCN2c2ncccn2)O1.O=C(O)C(F)(F)F | -8.509 | – |
| O=C(O)C(F)(F)F.OCCN1CCOC2(CCCN(c3cccc(F)c3)C2)C1 (stereo not given) | 21.19 | – |
| CN(C)C(=O)COC[C@]12COC[C@H]1CN(Cc1ccco1)C2.O=C(O)C(F)(F)F | – | -53.67 |
| O=C(O)c1ccccc1-c1c(-c2ccccc2)ncn1C[C@H]1CCCN1 | 7.799 | – |
| Nc1ncc(-c2ccc(C(F)(F)F)cc2)c(C2CCCNC2)n1 (stereo not given) | – | 90.9 |
| Cn1nc(CN2CCC(c3ccncc3)CC2)c2c(Cl)cccc21 | – | 31.87 |
| COc1ccccc1CN1CCCCC1c1n[nH]cc1-c1cc(C)no1.Cl (stereo not given) | – | 99.66 |
| O=C(Nc1ccccn1)c1csc(NC2CCCC2)n1 | 1.318 | – |
| CCN(CC)C1COc2c(cc(Br)c(C)c2Br)C1=O (stereo not given) | – | 52.72 |
| CN(C)[C@@H]1CN(Cc2ccc(O)cc2)C[C@H]1c1cn(C)c2ccccc12.Cl | – | 10.26 |
| O=C(O)C(F)(F)F.O=C(O)C(F)(F)F.O=C([C@H]1C[C@H]2OCC[C@H]2N(Cc2ccccc2F)C1)N1CCCCO1 | – | -61.9 |
| CN(C)C(=O)CN1C(=O)CCC12CCN(Cc1cccs1)CC2.O=C(O)C(F)(F)F | – | -53.05 |
